Mtb bLac sens: beta-lactam sensitization of Mtb H37Rv; M. tuberculosis H37Rv growth with meropenem, percent inhibition; inhibition, % at 25 µM; 330,000 compounds, 0.27% hits; AID 434955; call rule not given here;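 also: growth measured after seven days incubation then overnight dye step; 0% = bacteria only wells and 100% = bacteria with antibiotic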
Rv3671c protease: inhibits the M. tuberculosis serine protease Rv3671c; P9WHR9; inhibition, % at 5.96 µM; 320,000 compounds, 0.048% hits; AID 2606; in the data active = inhibition above about 38%;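 also: extracellular domain of Rv3671c used as enzyme; 0% = enzyme with DMSO and 100% = no enzyme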
UGM FP inh: inhibitors of M. tuberculosis UDP-galactopyranose mutase; P9WIQ1; purified UGM, fluorescence polarization probe displacement; inhibition, % at 10 µM; 320,000 compounds, 0.06% hits; in the data active = inhibition above about 10%, passing the limit was not always enough
GDH-TPI inh: counter-screen for M. tuberculosis FBA inhibitors: GDH-TPI coupled enzymes; AID 588335; 360,000 compounds, 1.2% hits; GDH-TPI coupled enzyme counterscreen, NADH absorbance; inhibition, % at 4.8 µM; in the data active = inhibition above about 30%;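 also: 0% = DMSO wells and 100% = wells lacking the enzyme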
RecA intein inh: inhibitors of M. tuberculosis RecA intein splicing. 290,000 compounds, 0.75% hits. cell-free RecA intein splicing, fluorescence. P9WHJ3. inhibition, % (no concentration beside the values); in the data active = inhibition above about 30%;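 also: 0% = vehicle wells and 100% = reference inhibitor control wells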
FBA Mtb inh: Mtb fructose-bisphosphate aldolase inhibition. P9WQA3. purified M. tuberculosis FBA, fluorescence read-out. inhibition, % at 1 µM. 360,000 compounds, 2.3% hits; in the data active = inhibition above about 27%;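 also: 0% = vehicle and 100% = reference inhibitor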
Starred values were filed as active, the others as inactive; ? = inconclusive; . = no result shown; + = active, no number. The list is not random: actives were taken first. Their share in the collection is about 4%.

SMILES | Mtb bLac sens | Rv3671c protease | UGM FP inh | GDH-TPI inh | RecA intein inh | FBA Mtb inh
CCOC(=O)CN1C(=O)/C(=C/c2c(F)cccc2Cl)Oc2ccccc21 | 88.3 | -14.4 | 0.7 | 14.4 | 13.5 | 10.6
COc1ccc(CCn2nnnc2C(C(C)C)N2CCN(c3ncccn3)CC2)cc1OC (centres undefined) | -5.8 | -0.1 | -1.6 | -0.5 | 0.4 | 1.8
O=c1c2ccccc2nc(/C=C/c2ccc(O)c(O)c2)n1-c1ccccc1 | 3.9 | -26.6 | -0.2 | 42.9* | -3.8 | -5.8
COc1ccc(C2CC(c3ccccc3Cl)=NN2c2ccc(S(N)(=O)=O)cc2)cc1 (centres undefined) | . | . | . | 2.7 | . | 173.8*
COc1ccccc1CNC(=O)c1cnc2sccn2c1=O | -3.2 | -1.3 | 0.7 | 36.5* | 0.4 | 0.0
COc1ccc(C2/C(=C(/O)c3ccc(C)cc3)C(=O)C(=O)N2C)cc1 (centres undefined) | 3.0 | 1.4 | 4.2 | 32.5* | 1.0 | -0.8
CC(=O)N(Cc1cc(=O)[nH]c2ccccc12)c1ccccc1C | ? | 5.4 | -0.5 | 9.5 | -0.6 | 0.5
O=C1OCCN1C(=O)[C@H]1[C@H](c2ccc(F)cc2)C(c2cccc(Cl)c2)=NN1c1ccc(Br)cc1 | . | . | . | 0.9 | . | 97.2*
CCOc1ccc(N(CC(=O)N2CCCC2)S(=O)(=O)c2ccc(F)cc2)cc1 | 0.8 | -10.8 | 0.3 | 5.2 | -0.4 | 0.7
Nc1ncnc(Sc2ncccn2)c1[N+](=O)[O-] | . | . | . | 2.7 | 6.2 | 1.6
O=c1c2ccccc2oc2cc(Br)ccc12 | . | . | . | 5.3 | . | 0.0
Cc1ccc(OCC(=O)Nc2ccc(CN3CCOCC3)cc2)cc1C | 4.6 | 0.7 | 4.0 | 1.7 | -0.6 | -2.4
COC(=O)c1ccc(N=NN2CCOCC2)cc1 | 4.5 | -10.9 | 2.7 | 14.6 | 3.7 | 0.4
Clc1ccc(C2=NN(c3ccccc3)C(c3ccco3)C2)cc1 (centres undefined) | 5.7 | 9.8 | 1.7 | 9.0 | -1.2 | 160.9*
S=C(NCc1ccccc1)N/N=C/c1cccs1 | 96.7 | -3.9 | 3.0 | 34.3* | 4.7 | 16.6
CCOC(=O)CNC(=O)c1ccccc1Br | 2.1 | 5.6 | -0.4 | 3.0 | 0.4 | +
Cc1ccc(NC(=O)CSCC(=O)OCc2cc(=O)oc3cc(O)ccc23)c(C)c1 | -6.8 | -7.4 | -0.7 | 11.8 | -27.5 | 118.5*
C/C(=N\NC(=O)CNC(=O)c1ccc(F)cc1)c1ccco1 | -0.8 | 0.1 | -0.2 | 3.6 | 1.5 | 2.1
Cc1cc(=O)oc2cc(O)ccc12 | -13.7 | 1.7 | 0.2 | 14.6 | -27.6 | +
CN1C(=S)SC2CS(=O)(=O)CC21 (centres undefined) | -0.8 | 6.3 | -4.9 | 9.6 | -0.8 | 0.6
Cc1ccc2c(c1)c1nnc(SCC(=O)Nc3ccc(N(C)C)cc3)nc1n2CC(=O)O | -0.6 | 2.4 | -3.3 | 16.3 | 39.1* | -1.6
N#CC1=C(N)OC2=C(C(=O)CCC2)[C@]12C(=O)N(CC(N)=O)c1ccccc12 | -0.5 | -0.5 | -2.5 | 4.9 | 0.4 | -1.5
O=C(Nc1cccc2ccccc12)ON=C1CCCCC1 | . | . | . | -4.4 | . | 116.1*
NC(=N\N=Cc1ccccc1)/C(N)=N/N=Cc1ccccc1 | . | . | . | 23.9 | . | -0.9
O=C(O)c1cc(N2C(=O)C3C4C=CC(C4)C3C2=O)ccc1NCc1cccnc1 (centres undefined) | 2.1 | 7.0 | -1.7 | 3.9 | -0.2 | 13.1
SMILES | Mtb bLac sens | Rv3671c protease | UGM FP inh | GDH-TPI inh | RecA intein inh | FBA Mtb inh
COc1ccc(C)cc1NC(=O)C1CC1c1ccccc1 (centres undefined) | 3.8 | -3.6 | 1.1 | -2.6 | 1.8 | 1.4
Cc1ccn2c(=O)c(NC(=O)c3ccc4c(c3)OCO4)c(C)nc2c1 | . | . | . | 31.2* | . | -0.1
Cc1nn(-c2ccccc2)c(Cl)c1C1C(C#N)=C(N)Oc2n[nH]c(C)c21 (centres undefined) | 35.9 | 2.7 | 1.2 | 6.3 | 62.4* | -1.3
Cc1cc(=O)n2[nH]c(-c3ccccc3)cc2n1 | -6.8 | -5.4 | 0.0 | -5.8 | -2.3 | 26.7
O=C(OCc1cnc(Cl)s1)c1ccccc1Cl | -1.5 | 0.4 | . | 0.4 | 1.9 | -0.1
CSc1nsc(SCC(=O)N2CCN(c3ccccc3)CC2)n1 | 100.1 | 5.3 | 1.7 | -1.7 | 3.5 | 135.2*

Bioassay records as filed in PubChem.
